Screens: PubChem BioAssay, Broad Institute
A selection: hits, their analogues and other compounds. The true share with any hit is near 6.7%.
Pf Dd2 growth – inhibitors of Plasmodium falciparum Dd2 growth. 94,000 compounds, 2.3% hits. activity change, % at 10 µM. P. falciparum Dd2 growth, SYBR Green, 72 h; hits give low values; in the data active = activity change below about -80%; inconclusive = no clear call, values can overlap the other calls
C diff HTS – C. difficile growth inhibition; Clostridium difficile clinical isolate growth, OD600, 24 h; hits give low values; growth activity, negative = inhibition, % at 16 µg/mL (by protocol); 86,000 compounds, 0.25% hits; AID 1259249;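 active = mean growth activity at or below -80% and every replicate also at or below -80%; inconclusive = mean at or below -80% but some replicate above -80%; inactive = mean growth activity above -80%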;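 note: 0% = DMSO wells and -100% = levofloxacin 16 µg/mL wells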
T cruzi growth – blocks T. cruzi growth in NIH3T3 culture | inhibition, % at 8.34 µM | 77,000 compounds, 5.9% hits | T. cruzi beta-gal in NIH3T3, GalScreen luminescence, 90 h;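 active = mean inhibition above about 93%, with at least 55% of replicates each passing it, limit read from the data, passing the limit was not always enough; inconclusive = only one of those two conditions holds; inactive = neither condition holds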
An asterisk follows results filed as active.

For COc1ccccc1C(=O)Nc1ccc2c(c1)C(=O)N(C)[C@@H]1CC[C@@H](CC(=O)NCCc3ccncc3)O[C@H]1CO2 the results were C diff HTS -5 and T cruzi growth -12.
`C[C@@H]1CCCCO[C@H](CN(C)C(=O)Nc2ccc(C(F)(F)F)cc2)[C@@H](C)CN([C@H](C)CO)C(=O)c2cc(NC(=O)C3CCCCC3)ccc2O1` gave Pf Dd2 growth -84*, C diff HTS -3 and T cruzi growth 90.
Screening Cc1ccc(S(=O)(=O)N(C)C[C@@H]2OCCCC[C@@H](C)Oc3ccc(NC(=O)Nc4cccc5ccccc45)cc3C(=O)N([C@H](C)CO)C[C@@H]2C)cc1 returned Pf Dd2 growth -75 and C diff HTS 8.
`CO[C@@H]1CN(C)C(=O)c2cc(NC(=O)C3CCCC3)ccc2OC[C@H](C)N(C)C[C@H]1C` gave T cruzi growth 25.
Screening CC(C)CC#Cc1cnc2c(c1)C(=O)N([C@@H](C)CO)C[C@@H](C)[C@H](CN(C)Cc1ccc3c(c1)OCO3)O2 returned Pf Dd2 growth -53, C diff HTS 9 and T cruzi growth 71.
`C/C=C/c1cnc2c(c1)C(=O)N([C@@H](C)CO)C[C@H](C)[C@@H](CN(C)Cc1ccc(F)cc1)O2` gave Pf Dd2 growth -21, C diff HTS 3 and T cruzi growth 37.
For C[C@@H]1CN([C@@H](C)CO)C(=O)Cc2cc(NC(=O)Cc3ccccc3)ccc2O[C@H]1CN(C)Cc1ccc2c(c1)OCO2 the results were Pf Dd2 growth -25, C diff HTS 0 and T cruzi growth 79.
Screening C[C@@H]1CN([C@@H](C)CO)C(=O)c2cc(NC(=O)NC3CCCCC3)ccc2O[C@@H](C)CCCCO[C@@H]1CN(C)S(=O)(=O)c1cccs1 returned Pf Dd2 growth -89*, C diff HTS -1 and T cruzi growth 50.
O=C(C[C@H]1CC[C@H]2[C@@H](COC[C@@H](O)CN2C(=O)c2ccccc2F)O1)NCc1ccc(Cl)c(Cl)c1 was read as Pf Dd2 growth -17, C diff HTS 6 and T cruzi growth 40.
Screening COc1ccc(NC(=O)N2CCCCN3[C@H](CO)[C@H](c4ccc(C#Cc5ccccc5)cc4)[C@@H]3C2)cc1 returned Pf Dd2 growth -84*, C diff HTS -15 and T cruzi growth 62.
`COc1ccc(S(=O)(=O)N(C)C[C@H]2OCCCC[C@@H](C)Oc3ccc(NC(=O)Nc4ccc5c(c4)OCO5)cc3C(=O)N([C@@H](C)CO)C[C@H]2C)cc1` gave Pf Dd2 growth -85*, C diff HTS -3 and T cruzi growth 89.
For COc1ccc(-c2cnc3c(c2)C(=O)N([C@H](C)CO)C[C@H](C)[C@@H](CN(C)C(=O)NC2CCCC2)O3)cc1 the results were Pf Dd2 growth -31, C diff HTS 0 and T cruzi growth 18.
`CC(C)C#Cc1ccc2c(c1)O[C@@H](CN(C)Cc1ccccn1)[C@H](C)CN([C@H](C)CO)S2(=O)=O` gave Pf Dd2 growth -44, C diff HTS 14 and T cruzi growth 76.
For CCS(=O)(=O)NCC[C@H]1CC[C@H](NC(=O)C2CCCCC2)[C@@H](CO)O1 the results were Pf Dd2 growth 22, C diff HTS 6 and T cruzi growth 15.
`O=C(Cc1ccncc1)N1CC[C@@H]2[C@@H](CO)Nc3ccc(-c4cccc(F)c4)cc3[C@@H]21` gave Pf Dd2 growth -92* and C diff HTS 1.
`CCC(=O)N1CC2(CN(Cc3ccc(Cl)cc3)C2)c2c(n(C)c3cc(OC)ccc23)[C@@H]1CO` gave Pf Dd2 growth -65 and C diff HTS 5.
COc1ccc(S(=O)(=O)Nc2ccc3c(c2)CC(=O)N([C@H](C)CO)C[C@@H](C)[C@@H](CN(C)Cc2ccc(C(=O)Nc4ccccc4N)cc2)O3)cc1 was read as Pf Dd2 growth -85*, C diff HTS 0 and T cruzi growth 65.
`CN(C[C@H]1[C@H](c2ccccc2)[C@@H](CO)N1CC1CC1)C(=O)c1ccc(F)cc1` gave Pf Dd2 growth -28, C diff HTS 2 and T cruzi growth 85.
Screening CN(C)CC#Cc1ccc([C@@H]2[C@H]3CN(C(=O)Nc4ccccc4F)CCCCN3[C@H]2CO)cc1 returned Pf Dd2 growth 8, C diff HTS 3 and T cruzi growth 68.
Screening COc1ccc2c3c([nH]c2c1)[C@@H](CO)N(Cc1ccccc1F)CC31CN(C)C1 returned Pf Dd2 growth -7 and C diff HTS -2.
Screening C[C@H]1CN([C@@H](C)CO)C(=O)c2cc(C#CCC3CCCC3)cnc2O[C@@H]1CN(C)S(=O)(=O)c1cccs1 returned Pf Dd2 growth -36 and C diff HTS -1.
`O=C(Nc1ccccc1)N1CCCCN2[C@@H](CO)[C@H](c3ccc(-c4ccccc4F)cc3)[C@@H]2C1` gave Pf Dd2 growth -4, C diff HTS 54 and T cruzi growth 66.
Screening COc1ccccc1-c1cn(CC[C@H]2CC[C@H](NC(=O)C3CCCC3)[C@@H](CO)O2)nn1 returned Pf Dd2 growth -8 and C diff HTS 8.
`COc1cccc(-c2cnc3c(c2)C(=O)N([C@H](C)CO)C[C@H](C)[C@@H](CN(C)CC2CCCC2)O3)c1` gave Pf Dd2 growth 14.
`C[C@@H]1CN([C@@H](C)CO)S(=O)(=O)c2ccc(-c3cccc(F)c3)cc2O[C@@H]1CN(C)C(=O)c1cccc(F)c1` gave Pf Dd2 growth -20, C diff HTS -1 and T cruzi growth 51.
Screening CC(C)NC(=O)N(C)C[C@H]1Oc2ccc(NC(=O)Nc3ccc(C(F)(F)F)cc3)cc2C(=O)N([C@@H](C)CO)C[C@H]1C returned Pf Dd2 growth -9, C diff HTS 19 and T cruzi growth 28.
`N#C[C@@H]1[C@H](c2ccc(C#CC3CCCCC3)cc2)[C@@H](CO)N1C(=O)Nc1ccc(F)cc1` gave Pf Dd2 growth inconclusive and C diff HTS -12.
Screening COc1ccc2c3c(n(C)c2c1)[C@@H](CO)N(C(=O)C1CC1)CC31CCN(C(=O)CN(C)C)CC1 returned Pf Dd2 growth -84* and C diff HTS -4.
`CCCC#Cc1ccc([C@H]2[C@@H](C#N)N(C(=O)C3CCOCC3)[C@H]2CO)cc1` gave Pf Dd2 growth -33, C diff HTS 6 and T cruzi growth 92.
For O=C(C[C@@H]1C=C[C@H](NC(=O)C2CCC2)[C@@H](CO)O1)Nc1nccs1 the results were Pf Dd2 growth 18 and C diff HTS 3.
`COc1ccc2c3c([nH]c2c1)[C@@H](CO)N(Cc1ccc(Cl)cc1)CC31CCN(Cc2nccs2)CC1` gave Pf Dd2 growth -88* and C diff HTS -5.
